In PubChem BioAssay AID1240 (Sanford-Burnham Center for Chemical Genomics, 2008):
Screen size: about 50,000 compounds; about 800 (1.6%) showed an effect of 50% or more. This excerpt belongs to a sample that is enriched for strong results.

molecular target: Bcl-2-like protein 10 (Homo sapiens) (UniProt Q9HD36); test: Phenotype converters, Bcl-B/TR3 peptide binding displacement, primary biochemical FP (AID 1240); settings: GST-Bcl-B / FITC-TR3 peptide fluorescence polarization; stronger effect = higher value; compound at 3.75 mg/L;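 also: 0% = Bcl-B with tracer peptide and DMSO and 100% = tracer peptide lacking Bcl-B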
Sequence (Q9HD36 whole entry, looked up): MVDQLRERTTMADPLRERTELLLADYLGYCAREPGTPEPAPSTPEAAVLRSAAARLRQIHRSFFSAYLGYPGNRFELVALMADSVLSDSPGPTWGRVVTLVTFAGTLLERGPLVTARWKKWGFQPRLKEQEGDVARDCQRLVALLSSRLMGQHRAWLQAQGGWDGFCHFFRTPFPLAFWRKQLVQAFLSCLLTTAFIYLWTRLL

Structure (SMILES) | displacement
CCOC(=O)c1c(NC(=O)CC2SC(N)=NC2=O)sc2c1CCCC2 (configuration not stated) | 6.3%
O=C1CCNc2c(Cl)cc(Cl)cc21 | 88.6%
COc1ccc(/C=C2/SC(=O)NC2=O)c(OC)c1 | 4.9%
Cc1cc(N(C)/N=C/c2ccccc2Cl)nc(-c2ccccc2O)n1 | 5.1%
COc1ccc(/C=C2/SC(N)=NC2=O)c(OC)c1 | -3.2%
Cc1ccc(NC(=O)/C=C/c2ccccc2)cc1 | -3.5%
Cc1c(Cl)cccc1N=Cc1ccc[nH]1 | 11.3%
O=C(Nc1cccc2ccccc12)c1ccc(S(=O)(=O)N2CCCCC2)cc1 | -8.9%
CN1C(=O)NC(=O)/C(=C/c2ccc(-c3ccc(Cl)c(Cl)c3)o2)C1=O | -7.2%
COc1ccc(C(=O)N2CCN(c3cccc(C)c3C)CC2)c(OC)c1 | -4.4%
O=C1NC(=O)N(c2ccccc2)C(=O)/C1=C\c1ccc(-c2ccc([N+](=O)[O-])cc2Cl)o1 | 11.5%
O=C(COc1ccc(Cl)cc1Cl)Nc1ccc(Br)c(Cl)c1 | -5.5%
Cc1cccc(-n2c(C)cc(C=C3C(=O)NC(=S)NC3=O)c2C)c1 | 72.3%
Cc1cc(C=C2C(=O)NC(=S)NC2=O)c(C)n1-c1cccc(Cl)c1 | 107%
CCc1ccc(OCC(=O)Nc2ccc(O)c(-c3nc4cc(C)ccc4o3)c2)cc1 | 7.4%
CCOc1ccc(C(=O)Nc2cccc3nsnc23)cc1[N+](=O)[O-] | 10.7%
C=CCN1C(=O)/C(=C/c2ccccc2OCc2ccccc2Cl)SC1=S | 11.6%
COc1ccc(N=C2NC(=O)/C(=C/c3ccc(N(C)C)cc3)S2)cc1 | 84.9%
CC(=O)N1C(=S)NC(=O)/C1=C\c1cccnc1 | 93.4%
N/C(=N/S(=O)(=O)c1ccc(Br)cc1)c1ccccc1 | 8.5%
Cn1c(/C=C/c2cn(Cc3ccccc3)c3ccccc23)nc2ccccc2c1=O | 17.3%
CN(C)c1ccc(N/C(N)=N/c2nc(C(F)(F)F)cc(=O)[nH]2)cc1 | -5.8%
COC(=O)C1=NN(C(=O)c2ccccc2)C(O)(C(C)(C)C)C1 (configuration not stated) | -3.6%

Structure (SMILES) | displacement
C=C(C)COc1ccc2cc(-c3nc4ccccc4s3)c(=O)oc2c1 | 66.5%
COc1cc(C(=O)N2CCN(Cc3cccc(C(F)(F)F)c3)CC2)cc(OC)c1OC | 3.1%
COc1ccc(/C=C2\SC(=Nc3ccc(O)cc3)NC2=O)cc1OC | -6.3%
Cc1ccc(C(=O)Nc2ccc(N3CCOCC3)cc2)cc1C | 0.3%
N#C/C(=C\c1ccc(-c2ccc(Br)cc2)o1)c1nc2ccccc2[nH]1 | 2.1%
CCOC(=O)c1c(NC(=S)NC(=O)/C=C/c2ccco2)sc(C)c1C | 23.9%
Cc1ccc(-c2nc(-c3cc4cc([N+](=O)[O-])c(O)cc4oc3=O)cs2)cc1 | -4.8%
COc1ccc(C(=O)CN2CCN(CCN3C(=O)c4cccc5cccc(c45)C3=O)CC2)cc1 | 9.4%
N#Cc1c2c(c(N3CCN(c4ccccn4)CC3)n3c1nc1ccccc13)CCC2 | 2.1%
COCCOC(=O)c1ccc(NC(=O)c2ccccc2CCc2ccccc2)cc1 | 7.1%
CSc1ccc(/C=c2\sc3nc4ccccc4n3c2=O)cc1 | 7.3%
Cc1ccc(N[C@@H]2O[C@H](CO)[C@@H](O)[C@H](O)[C@@H]2O)cc1 | 11%
O=C(Nc1cccc(NC(=O)c2ccccc2Cl)c1)c1ccc(-c2ccc(Br)cc2)o1 | 57.3%
O=Cc1cccc(OCc2ccccc2F)c1 | -0.4%
CC1=Nc2ccccc2/C1=C\c1sc(=S)n(-c2cccc(F)c2)c1O | -1.7%
NC(=O)c1ccc(NC(=O)C2CCCC2)cc1 | -4%
CN(C)c1ccc(/C=C/C(=O)c2ccc3c(c2)OCCO3)cc1 | -18.8%
O=C(/C=C/Nc1ccccn1)c1ccc(Br)cc1 | 3%
O=C(CCCN1C(=O)/C(=C\c2ccc(F)cc2)SC1=S)Nc1ccccc1O | -12.5%
CCOC(=O)C1=C(C)N=c2s/c(=C\c3cc(Br)c(O)c(OC)c3)c(=O)n2C1c1ccc(OC)c(OC)c1 (configuration not stated) | -85.1%
O=C(O)c1ccccc1S(=O)CCO (configuration not stated) | 6.8%
Cc1cc(NC(=O)CCN2C(=O)/C(=C\c3cccs3)SC2=S)no1 | 90.4%
N#CC(C#N)=Cc1cn(CC(=O)Nc2ccccc2)c2ccccc12 | -17.6%

Structure (SMILES) | displacement
CCOc1cccc(-c2cc(C(=O)Nc3cc(C)ccn3)c3ccccc3n2)c1 | 2%
O=C1NC(=O)N(c2ccccc2)C(=O)/C1=C\c1ccc(OCc2ccccc2F)cc1 | 12.9%
O=C1c2ccccc2-c2c(NC3CCCCC3)c(=O)[nH]c3cccc1c23 | 150%
COc1ccc(Cl)cc1N(CC(=O)NCC(C)C)S(=O)(=O)c1ccc(C)c([N+](=O)[O-])c1 | 16.7%
CCOc1ccc(Nc2ccc3noc4c3c2C(=O)c2ccccc2-4)cc1 | -2%
COc1ccc(C(=O)Nc2ccc(Br)cn2)cc1OC | 5.1%
Cc1ccc(-c2nc3ccccc3o2)cc1NC(=O)c1cccc(Cl)c1 | 17%
O=C(c1nn2c(C(F)(F)F)cc(-c3ccccc3)nc2c1Cl)N1CCCC1 | 22.7%
COc1ccc(OC)c(NC(=O)CN(c2ccc(Br)cc2)S(C)(=O)=O)c1 | -12.8%
O=C1CS/C(=N/N=C/c2ccc3c(c2)OCO3)N1 | -8.7%
CC(=O)OC(c1c(F)c(F)c(F)c(F)c1F)c1c(F)c(F)c(F)c(F)c1F | 3%
COc1ccc(-n2nc3cc(C)c(NC(=O)c4ccc(Br)o4)cc3n2)cc1 | 117%
O=C(NCc1ccc2c(c1)OCO2)c1ccc(F)cc1 | 11.2%
COC(=O)C1=C(C)N(c2ccc(C)cc2)C(=O)/C1=C\c1ccc2c(c1)OCO2 | 107%
COc1ccccc1OCC(=O)Nc1ccc2c(c1)OCCO2 | 2.2%
C=CCN1C(=O)/C(=C\c2ccc(-c3ccc(F)cc3)o2)C(=O)NC1=S | -3.3%
COc1cccc(/C=C/c2cc(C(F)(F)F)[nH]c(=O)n2)c1OC | 121%
CCOc1cccc(-c2cc(C(=O)N3CCN(C)CC3)c3ccccc3n2)c1 | -5.5%
COc1ccc(-c2nc(-c3cc(OC)c(OC)c(OC)c3)no2)cc1OC | -5.7%
O=[N+]([O-])c1ccc(/C=N/c2nc3c(s2)CCCC3)cc1 | 6.6%
COc1cc2c(C)nc3c(cnn3-c3ccccc3)c2cc1OC | -5.8%
